In PubChem BioAssay AID1851 (National Center for Advancing Translational Sciences (NCATS), 2009):
“And” between values parts separate entries of the source, which are not always exact repeats. Equal entries are not always repeated. Among all 16,000 compounds or so, about 5,800 (36%) were called active. Roughly 23% stayed inconclusive and do not appear here. The call rests on the fitted dose curve; in most records, active means well fitted curve in the direction sought with a large enough effect; inconclusive means small, poorly fitted or top-dose-only effect, or effect the other way; inactive means no such curve, though single readings can be large or run the other way. The list shows a part of the results.

molecular target: Cytochrome P450 2C19 (Homo sapiens) (UniProt P33261); assay: Cytochrome panel assay with activity outcomes; settings: recombinant CYP, pro-luciferin dealkylation, luminescence, p450-cyp2c19; series mostly up to 57.1 µM
On the % scale 0 is the no-effect control and ±100 the full control effect.

Sequence of Cytochrome P450 2C19 (Homo sapiens) (P33261 whole entry, looked up): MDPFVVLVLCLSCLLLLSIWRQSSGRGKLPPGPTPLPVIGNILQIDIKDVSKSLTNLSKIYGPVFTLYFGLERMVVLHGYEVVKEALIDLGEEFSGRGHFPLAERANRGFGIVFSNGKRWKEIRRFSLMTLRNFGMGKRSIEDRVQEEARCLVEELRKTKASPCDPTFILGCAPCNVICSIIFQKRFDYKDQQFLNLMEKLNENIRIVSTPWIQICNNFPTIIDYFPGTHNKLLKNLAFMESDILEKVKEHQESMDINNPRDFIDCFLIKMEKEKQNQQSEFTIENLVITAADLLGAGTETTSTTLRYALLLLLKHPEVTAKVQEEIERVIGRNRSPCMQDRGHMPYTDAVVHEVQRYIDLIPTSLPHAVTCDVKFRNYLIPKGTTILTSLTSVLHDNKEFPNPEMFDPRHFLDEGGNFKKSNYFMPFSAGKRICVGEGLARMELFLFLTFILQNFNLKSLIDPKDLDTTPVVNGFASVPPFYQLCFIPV

AC50, inactive:
CC(C)NC(=O)N1CCCC2(CCN(C(=O)c3csnn3)CC2)C1
CN1CCN(c2ncncc2-c2ccccc2Cl)CC1
COc1ccc(-n2c(=O)c(C)nc3cnc(N4CCNCC4)nc32)cc1
O=c1c(C=Nc2cccc(C(F)(F)F)c2)c[nH]n1-c1cccc(Cl)n1
COc1ccc(NC(=O)N2CC[C@@]3(CCCN(C(=O)c4cccn4C)C3)C2)cc1
Cn1c(C(=O)N2COCC2(C)C)cc2c(=O)n3ccccc3nc21
N=C(N)N1CCc2ccccc2C1
CC(Cc1ccccc1)C(=O)NCc1ccccn1 (centres undefined)
CS(=O)(=O)N1CCC2(CC1)CN(Cc1cc(C(F)(F)F)cc(C(F)(F)F)c1)C2
Cc1cnc(CNc2ccnc(-c3ccccc3C)n2)cn1
COc1ccc(-c2c(C)oc3c(CN4CCN(CCO)CC4)c(O)ccc3c2=O)cc1OC
CCCN(CCC)C(=O)[C@@H](CCC(=O)O)NC(=O)c1ccccc1
O=C1NC(=S)N/C1=C/c1cccc([N+](=O)[O-])c1O
O=C(O)[C@@H](O)[C@@H](O)[C@@H](O)[C@@H](O)C(=O)O (tested in a mixture with another compound)
CC(=O)OCC(=O)[C@@]1(O)CC[C@@H]2[C@H]3CCC4=CC(=O)C=C[C@]4(C)[C@]3(F)[C@@H](O)C[C@@]21C
O=c1cc(CSc2nnc(-c3cccnc3)n2-c2ccccc2F)nc2sccn12
CC(C)Oc1cccc(-n2c(CCc3c[nH]c4ccc(Br)cc34)nc3ccccc3c2=O)c1
CN(C)C(=O)c1ccc(-c2ccc3ncnc(NCCN4CCOCC4)c3c2)cc1
C=CCNC(=O)c1ccccc1Cl
CC(=O)[C@H]1CC[C@@H]2[C@H]3CC=C4C[C@@H](O)CC[C@]4(C)[C@H]3CC[C@]12C
CN(C)C(=O)c1ccc(-c2cncnc2Nc2ccccc2)cc1

AC50, active:
Cc1ccccc1-c1nc(N(C)C)c2ccccc2n1 20 µM
CCn1c(=N)c(S(=O)(=O)c2ccc(F)cc2)cc2c(=O)n3ccccc3nc21 8.91 µM
CCC(C)C(NS(=O)(=O)c1ccc(C)cc1)C(=O)Oc1ccc2c3c(c(=O)oc2c1)CCC3 (centres undefined) 3.98 µM
O=C1C2CCCN2C(c2ccccc2F)N1c1ccc(Cl)cc1 (centres undefined) 25.1 µM
O=C(Nc1nnc(SCc2ccc(Cl)cc2Cl)s1)C1COc2ccccc2O1 (centres undefined) 2.51 µM
c1ccc(Nc2ncnc3ccc(-c4ccoc4)cc23)cc1 2 µM
O=C(Nc1ccc2oc(-c3ccccc3F)nc2c1)c1ccc2c(c1)OCCO2 3.98 µM
COc1ccccc1N1CCN(C[C@@H](O)COc2cccc3ccccc23)CC1 6.31 µM and 7.94 µM and 1.58 µM
CCC(C)(C)n1nnnc1C(c1ccc(C)cc1)N1CCC(C)CC1 (centres undefined) 14.1 µM
CCCc1cc2c(n1CCc1ccc(Cl)cc1)C(C)C1CN(C(=O)c3ccccc3)C(C)(C(=O)OC)C21 (centres undefined) 6.31 µM
COc1ccc2c(c1OC)C(=O)OC2[C@H]1c2c(cc3c(c2OC)OCO3)CCN1C (some centres undefined) 2.51 µM
CCOC(=S)NC(=O)c1sc2ccccc2c1Cl 3.16 µM
C#CCSc1nnc(-c2sc(-c3ccccc3)nc2C)n1C 2.51 µM
COc1cc(N)c(Cl)cc1C(=O)CCC1CCN(CCNS(C)(=O)=O)CC1 10 µM
COc1cccc(-c2ccc3ncnc(NCCc4c[nH]c5ccc(OC)cc45)c3c2)c1 3.16 µM
CCS(=O)(=O)Nc1ccc(C2=NN(C(=O)c3ccco3)C(c3ccc(C)cc3)C2)cc1 (centres undefined) 11.2 µM
CC(=O)NCCC(=O)Nc1sc2c(c1-c1nc3ccccc3[nH]1)CCCC2 14.1 µM
c1ccc2c(-n3ccnc3)nc(-c3ccoc3)nc2c1 20 µM
CCN(CC)CCOc1ccc(Cc2ccccc2)cc1 15.8 µM
C=C[C@@]1(C)CC(=O)[C@@]2(O)[C@@]3(C)[C@@H](O)CCC(C)(C)[C@@H]3[C@H](OC(=O)CCN(C)C)[C@H](OC(C)=O)[C@@]2(C)O1 0.251 µM
CCn1c2ccccc2c2cnc(N=CN(C)C)c(C#N)c21 28.2 µM
COc1cc(C(=O)Oc2ccccc2/C=N/NC(=O)c2ccc(C)cc2)cc(OC)c1OC 0.398 µM
Cc1cc(Oc2ccccc2)nc(-c2ccccc2)n1 11.2 µM
Cc1ccc(OCC(O)CNC(=O)c2ccccc2C(=O)O)cc1 (centres undefined) 20 µM
CC(C)(C)NC(=O)COC(=O)c1cncc(Br)c1 22.4 µM
O=C(CN1C(=O)NC2(CCCC2)C1=O)NCCC1=CCCCC1 14.1 µM
Cc1c(NC(=S)/C=C2\N(C)c3ccccc3C2(C)C)c(=O)n(-c2ccccc2)n1C 14.1 µM
Cc1ccc([N+](=O)[O-])cc1NC(=S)NC(=O)CC(C)(C)C 4.47 µM

activity, negative = inhibition, inactive:
Nc1ccc(C(=O)NCC(=O)O)cc1 5.57% [at 25.6 µM]
NS(=O)(=O)c1cc2c(cc1Cl)N[C@@H](C(Cl)Cl)NS2(=O)=O 4.71% [at 25.6 µM]
CN[C@@H]1[C@H](O[C@H]2[C@@H](O[C@@H]3[C@@H](O)[C@@H](O)[C@@H](N=C(N)N)[C@@H](O)[C@@H]3N=C(N)N)O[C@@H](C)[C@]2(O)CO)O[C@H](CO)[C@@H](O)[C@@H]1O 18.4% [at 25.6 µM]
O=C1Nc2ccccc2C1=Nc1ccc(S(=O)(=O)Nc2nccs2)cc1 21.4% [at 11.4 µM]
O=C1c2ccccc2-c2ccc(N(Cc3ccc(Br)cc3)Cc3ccc(Br)cc3)cc21 -10.9% [at 11.4 µM]
